# Screen size: about 39,000 compounds; about 3,300 (8.5%) were called active. The list comes from a sample in which actives are over-represented; it also holds similar structures and randomly drawn compounds.
# Tested on: HepG2
# Test: cytotoxicity call (relative viability < 0.9)
# Conditions: 10 µM
row,Compound,cytotoxicity call
1,N[C@H](c1ccc2c(c1)OCCO2)c1ccco1,inactive
2,O=C(C[C@H]1CC[C@@H]2[C@H](COC[C@@H](O)CN2C(=O)Nc2cc(Cl)cc(Cl)c2)O1)N1CCOCC1,inactive
3,C[C@H](CO)N1C[C@H](C)[C@H](CN(C)C(=O)CN(C)C)Oc2cc(-c3ccc(C#N)cc3)ccc2S1(=O)=O,inactive
4,C[C@H]1CN([C@@H](C)CO)C(=O)c2cccc(NC(=O)C3CCCCC3)c2O[C@H]1CN(C)Cc1ccc(Oc2ccccc2)cc1,inactive
5,C[C@@H]1CN([C@@H](C)CO)C(=O)c2cccc(NC(=O)Nc3ccc(F)cc3)c2O[C@@H]1CN(C)Cc1ccc(-c2ccccc2)cc1,active
6,Cc1ccc(S(=O)(=O)N(C)C[C@H]2OCCCC[C@@H](C)Oc3ccc(NC(=O)Nc4ccc(C(F)(F)F)cc4)cc3C(=O)N([C@@H](C)CO)C[C@@H]2C)cc1,active
7,COc1ccc(S(=O)(=O)Nc2ccc3c(c2)C(=O)N([C@H](C)CO)C[C@H](C)[C@@H](CN(C)Cc2ccc(-c4ccccc4)cc2)O3)cc1,inactive
8,C[C@@H]1CN([C@H](C)CO)C(=O)c2cc(NC(=O)CCC(F)(F)F)ccc2O[C@@H](C)CCCCO[C@H]1CN(C)S(=O)(=O)c1ccc(Cl)cc1,active
9,CCNC(=O)c1coc(C)n1,inactive
10,C[C@@H]1CCCCO[C@H](CN(C)Cc2ccncc2)[C@H](C)CN([C@H](C)CO)C(=O)c2cc(NC(=O)c3ccccc3)ccc2O1,inactive
11,Cc1ccc(S(=O)(=O)Nc2ccc3c(c2)C(=O)N([C@@H](C)CO)C[C@@H](C)[C@H](CN(C)Cc2ccc(Oc4ccccc4)cc2)O3)cc1,inactive
12,C[C@H]1CC/C=C\[C@H]2O[C@@]34C=CCN(CCN5CCOCC5)C(=O)[C@H]3N(CCCO)C(=O)[C@@H]4[C@@H]2C(=O)O1,inactive
13,C[C@H]1CN([C@@H](C)CO)C(=O)c2cc(NC(=O)Nc3ccc(F)cc3)ccc2O[C@@H]1CN(C)Cc1ccc(C(F)(F)F)cc1,inactive
14,COC[C@H]1CCCNC1,inactive
15,C[C@H](CO)N1C[C@H](C)[C@H](CN(C)S(=O)(=O)c2cn(C)cn2)Oc2ncc(-c3ccccc3)cc2C1=O,inactive
16,COc1ccc(NC(=O)Nc2ccc3c(c2)C(=O)N([C@@H](C)CO)C[C@H](C)[C@@H](CN(C)C(=O)Nc2cccc4ccccc24)O3)cc1,inactive
17,C[C@@H]1CN([C@H](C)CO)C(=O)c2cc(C3=CCCC3)cnc2O[C@H]1CN(C)S(=O)(=O)c1cn(C)cn1,inactive
18,C[C@@H]1CCCCO[C@H](CN(C)C(=O)Nc2ccccc2)[C@H](C)CN([C@@H](C)CO)C(=O)c2cc(NC(=O)Nc3ccc(F)cc3)ccc2O1,inactive
19,O[C@@H]1Cc2ccccc2[C@H]1O,inactive
20,C[C@@H]1CN([C@@H](C)CO)C(=O)c2cc(NC(=O)Nc3ccc(C(F)(F)F)cc3)ccc2O[C@H]1CN(C)Cc1ccc(C(F)(F)F)cc1,active
21,C[C@H](CO)N1C[C@H](C)[C@@H](CN(C)C(=O)Nc2cccc3ccccc23)OCCCC[C@H](C)Oc2ccc(NC(=O)CCCN(C)C)cc2C1=O,inactive
22,C[C@@H]1CN([C@@H](C)CO)C(=O)c2cc(NC(=O)Nc3ccc(C(F)(F)F)cc3)ccc2O[C@H]1CN(C)CC1CCCCC1,active
